# Source: PubChem (Johns Hopkins Ion Channel Center)
# KCNQ2 inh: blocks the rat KCNQ2 potassium channel. O88943. CHO-K1 KCNQ2, FluxOR thallium flux, 20 min; hits give low values. B-score at 10 µM. 1.1% of 310,000 active. AID 2156;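 active = fluorescence ratio B-score at most minus 3 library SDs, with starting brightness B-score within 2 library SDs, cut at about -5.5 in these data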
# KCNQ2 pot: potentiators of rat KCNQ2 potassium channel; CHO-K1 KCNQ2, FluxOR thallium flux fluorescence; hits give high values; B-score at 10 µM; 0.54% of 310,000 active; O88943;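 active = fluorescence ratio B-score at least 3 SD of library B-scores, with initial fluorescence B-score within 3 of them, cut at about 5.3 in these data; same plate scores as AID 2156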;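 note: B-score of peak minus minimum over baseline fluorescence ratio after K+ and Tl+ stimulus; positive B-score means potentiation of KCNQ2 with more thallium influx and brighter signal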
# Kir21 conf inh: confirmation of mouse Kir2.1 potassium channel inhibitors. shares compounds with KCNQ2 pot. Kir2.1-expressing cells, FluxOR thallium flux fluorescence; hits give low values. Tl flux remaining, % of negative control (hits give low values), % at 10 µM. 41% of 2,300 active;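 active = Primary-screen hit whose thallium flux fell at least 3 control SD below untreated wells in both duplicates, with normal baseline fluorescence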;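 note: 0% = blank wells without stimulus and 100% = stimulated no-compound controls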
# Target sequence (P35561 whole entry, looked up): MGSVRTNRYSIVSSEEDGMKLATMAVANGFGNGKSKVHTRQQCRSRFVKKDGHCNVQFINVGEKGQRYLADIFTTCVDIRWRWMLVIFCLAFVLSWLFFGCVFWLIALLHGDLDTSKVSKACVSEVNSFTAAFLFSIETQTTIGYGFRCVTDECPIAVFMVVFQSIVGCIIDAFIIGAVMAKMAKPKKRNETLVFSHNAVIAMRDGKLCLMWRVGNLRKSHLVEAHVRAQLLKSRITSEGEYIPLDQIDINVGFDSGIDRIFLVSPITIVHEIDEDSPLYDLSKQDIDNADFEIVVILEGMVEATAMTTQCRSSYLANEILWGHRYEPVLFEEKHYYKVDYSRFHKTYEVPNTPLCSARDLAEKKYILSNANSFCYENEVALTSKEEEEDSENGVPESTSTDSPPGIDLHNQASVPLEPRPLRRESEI
# HEK293 ctr: alters thallium flux in parental HEK293 cells, Kir2.1 counter-screen. shares compounds with KCNQ2 pot. FluxOR thallium flux fluorescence; 0% = unstimulated blank wells. FluxOR signal as % of negative control (100 = no effect), % at 10 µM. 19% of 2,300 active. AID 2105;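 active = dye signal at least 3 control SD above or below untreated wells in both duplicates, raw fluorescence within 3, either direction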;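 note: percent is based on the flux ratio of peak minus minimum fluorescence over baseline F0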
# CHO-K1 ctr: parental CHO-K1 activity in KCNQ2 potentiator counter-screen. shares compounds with KCNQ2 pot. parental CHO-K1 cells, FluxOR thallium flux fluorescence; zero = vehicle mean+3SD, 100% = vehicle-minus-blank window. activity increase over 3SD of controls, % at 10 µM. 43% of 1,200 active. AID 2282;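 active = signal rise of at least 3 SD above the untreated control mean, in both duplicate wells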;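 note: counter screen of KCNQ2 potentiator hits so any rise reflects channel-independent effects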
# KCNQ1 pot spec: selectivity of KCNQ2 potentiators: effect on human KCNQ1 | shares compounds with KCNQ2 pot | CHO KCNQ1 stable, FluxOR thallium flux fluorescence; beyond 3SD, as % of vehicle-control signal | activation over 3SD threshold, % at 10 µM | 28% of 1,200 active;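 active = fluorescence ratio rise of at least 3 SD of vehicle wells above their mean, in both replicate wells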;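 note: 0% = vehicle mean plus 3 SD and 100% = vehicle minus unstimulated blank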
# KCNQ2 pot confirm: confirmation of rat KCNQ2 potassium channel potentiators; AID 2287; shares compounds with KCNQ2 pot; 68% of 1,200 active; potentiation, less the hit threshold, % at 10 µM; CHO-KCNQ2 cells, FluxOR thallium flux fluorescence;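 active = fluorescence ratio rising 3 SD or more over the vehicle control mean in both replicates, plus primary screen hit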;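 note: peak minus minimum thallium fluorescence divided by baseline after K/Tl stimulus; 0% = vehicle mean plus 3 SD and 100% = vehicle minus unstimulated blank difference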
# Kir21 spec: selectivity of KCNQ2 potentiators: effect on mouse Kir2.1; shares compounds with KCNQ2 pot; activity over 3SD threshold, % at 10 µM; AID 2345; HEK293 Kir2.1, FluxOR thallium flux fluorescence; 2% of 1,200 active;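 active = fluorescence ratio rise of at least 3 SD above the vehicle-control mean, seen in both replicates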;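 note: 0% = vehicle mean plus 3 SD and 100% = vehicle minus no-stimulus blank window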
# KCNQ2 W236L pot: rat KCNQ2 W236L mutant potentiation by KCNQ2 potentiators; shares compounds with KCNQ2 pot; CHO KCNQ2-W236L, automated patch clamp current; current increase over 3SD of negative controls (%), hits give high values, % at 25 µM; 10% of 940 active;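 active = current increase at least 3 SD of the untreated controls above them in both duplicate recordings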
# Active calls of the source: *; i = inactive; / = no result shown. Sampled rows, rich in hits. Any-hit rate of the full collection: about 1.6%.
SMILES,KCNQ2 inh,KCNQ2 pot,Kir21 conf inh,HEK293 ctr,others
COc1ccccc1N=Cc1c(C)[nH]n(-c2ccc(C)cc2C)c1=O,i,/,/,/,
Nc1cccc(S(=O)(=O)c2cccc(N)c2)c1,i,1,/,/,
CC(C)Cn1c([N+](=O)[O-])nc2c1c(=O)[nH]c(=O)n2C,i,/,/,/,
CCCc1ccc(OCc2ccc(C(=O)O)o2)c(OC)c1,i,0.16,/,/,
CC1=C(C(=O)O)N2C(=O)C(NC(=O)c3ccccc3Cl)C2SC1 (centres undefined),i,13*,i,i,CHO-K1 ctr=4.5*;KCNQ1 pot spec=-24;KCNQ2 pot confirm=-9;Kir21 spec=-32
COC(=O)CSc1nc2c(c(-c3ccc(O)cc3)c1C#N)CCCC2,i,/,/,/,
O=C1C(Cl)=C(N2CCC(C(=O)O)CC2)C(=O)c2ccccc21,i,/,/,/,
COc1cccc(C2CC(c3ccccc3Cl)n3nc(N)nc3N2)c1 (centres undefined),i,0.74,/,/,
Cc1cnc(C(=O)OCC(=O)c2ccc[nH]2)cn1,i,/,/,/,
Cc1ccc(C(=O)N2CCC(n3nccc3NC(=O)c3ccccc3C)CC2)cn1,i,0.01,/,/,
CCOC(=O)C(Cc1ccccc1)C(=O)NCc1cccnc1 (centres undefined),i,0.94,/,/,
CC(C)Oc1ccc(C(CC(=O)N(C)CCC#N)c2ccc(F)cc2)cc1 (centres undefined),i,0.26,/,/,
C#CCN1C(=O)C(O)(c2c(C)[nH]c3ccccc23)c2ccccc21 (centres undefined),i,0.42,/,/,
COc1ccc(C)c2sc(N(CCN(C)C)C(=O)c3ccc4ccccc4c3)nc12,i,/,/,/,
O=C(COC(=O)c1ccc(Br)cc1)NCCC1=CCCCC1,i,/,/,/,
CNCC[C@H](Oc1cccc2ccccc12)c1cccs1,i,/,i,i,
O=C(c1ccc(O)cc1)c1ccc(O)cc1O,i,1,/,/,
CCc1sc(C(=O)NCCCn2ccnc2)cc1Br,i,/,/,/,
Cc1ccc(NC(=O)c2ccc(Cn3cc(Cl)cn3)o2)c(C)c1,i,/,26%*,i,
Cc1ccc(S(=O)(=O)CCC(=O)c2cccc([N+](=O)[O-])c2)cc1,-13*,-13,51%*,58%*,
CCOc1ccc(NS(=O)(=O)c2ccc(NC(=S)NC(=O)CC(C)C)cc2)cc1,i,/,/,/,
O=C(NCc1nc2ccccc2[nH]1)c1cccc(S(=O)(=O)N2CCOCC2)c1,i,0.16,/,/,
CCn1c(C(=O)OC)cc2c1ccn2-c1ccc(F)cc1,i,/,/,/,
O=C(NCCCCc1ccccc1)Nc1ccc(F)cc1,i,2.1,/,/,
N=c1n(CCN2CCCCC2)c2ccccc2n1CC(O)c1ccc(Cl)c(Cl)c1 (centres undefined),i,/,36%*,64%*,
SMILES,KCNQ2 inh,KCNQ2 pot,Kir21 conf inh,HEK293 ctr,others
CCCCN(C)C(=O)Cn1ncc2c3ccccc3n(CCC)c2c1=O,i,6*,i,i,CHO-K1 ctr=113*;KCNQ1 pot spec=-17;KCNQ2 pot confirm=-1;Kir21 spec=-36;KCNQ2 W236L pot=i
O=C(CSc1ncnc2nc[nH]c12)c1ccc([N+](=O)[O-])cc1,i,0.7,/,/,
CCOC(=O)C1(Cc2ccccc2)CCCN(Cc2ccc(OCCO)cc2)C1 (centres undefined),i,0.09,/,/,
COc1ccccc1CNC(=O)c1ccoc1C,i,/,/,/,
CC(=O)c1sc(=S)n(-c2ccc(Cl)cc2)c1C,i,1.5,/,/,
COc1ccc2c(c1)C=C(CN1CCN(Cc3ccccc3C)C(CCO)C1)CO2 (centres undefined),i,/,/,/,
O=C(NC(=S)Nc1ccc(N2CCCCC2)cc1)c1ccco1,i,8.5*,i,i,CHO-K1 ctr=99*;KCNQ1 pot spec=4.1*;KCNQ2 pot confirm=40*;Kir21 spec=-25;KCNQ2 W236L pot=i
COc1ccccc1NC(=O)c1c(N=Cc2ccccc2O)cnn1C,i,12*,i,i,CHO-K1 ctr=47*;KCNQ1 pot spec=64*;KCNQ2 pot confirm=-12;Kir21 spec=-28
CCCc1nc2ccccc2c(C(=O)OCC(=O)NCc2ccc3c(c2)OCO3)c1CC,i,/,/,/,
Cc1cccc(C(=O)Nc2ccc(C(=O)/C=C/c3cccnc3)cc2)c1,i,/,/,/,
CCCCN(Cc1ccco1)S(=O)(=O)c1csc(C(N)=O)c1,i,/,48%*,i,
CN(C)CC/C=C1\c2ccc(F)cc2Sc2cc(F)c(Cl)cc21,i,/,/,/,
CCCc1nnc(NC(=O)c2nc(S(=O)(=O)Cc3ccc(C)cc3)ncc2Cl)s1,i,10*,/,/,CHO-K1 ctr=-11;KCNQ1 pot spec=-13;KCNQ2 pot confirm=55*;Kir21 spec=-68;KCNQ2 W236L pot=25%*
CCN(Cc1ccccc1)CC(O)COC(c1ccc(OC)cc1)c1ccc(OC)cc1 (centres undefined),i,/,66%*,i,
COc1cccc(NC(=O)c2ncn[nH]2)c1,i,/,/,/,
CC(C)c1ccc(NC(=O)C(c2ccccc2)N(C)C(=O)c2cnccn2)cc1 (centres undefined),i,0.26,/,/,
CC(C)(C)C(=O)Nc1sc2c(c1C(=O)Nc1ccccn1)CCCC2,i,0.92,/,/,
O=C(Cn1ncc2c3ccccc3n(Cc3ccccc3F)c2c1=O)N1CCN(c2ccccn2)CC1,i,11*,i,i,CHO-K1 ctr=38*;KCNQ1 pot spec=-10;KCNQ2 pot confirm=24*;Kir21 spec=-32;KCNQ2 W236L pot=i
Cc1ccc(C)c(/C=C/C(=O)c2ccccc(=O)c2O)c1,i,18*,i,144%*,CHO-K1 ctr=33*;KCNQ1 pot spec=36*;KCNQ2 pot confirm=-4;Kir21 spec=-40;KCNQ2 W236L pot=i
O=C(N/N=C/c1ccccn1)c1cc(-c2ccccc2)nc2ccccc12,i,11*,i,i,CHO-K1 ctr=222*;KCNQ1 pot spec=81*;KCNQ2 pot confirm=13*;Kir21 spec=-27;KCNQ2 W236L pot=i
COC(=O)CSc1n[nH]c(-c2ccncc2)n1,i,0.64,/,/,
O=C(CC12CC3CC(CC(C3)C1)C2)Nc1cccc2ncccc12,i,11*,i,i,CHO-K1 ctr=-17;KCNQ1 pot spec=-16;KCNQ2 pot confirm=45*;Kir21 spec=-28;KCNQ2 W236L pot=i
Cc1ccc(NC(=O)CCOc2ccccc2)c(C)c1,i,6*,i,i,CHO-K1 ctr=-6;KCNQ1 pot spec=49*;KCNQ2 pot confirm=5.5*;Kir21 spec=-22;KCNQ2 W236L pot=i
CCOC(=O)N1CCC(NC(=O)c2sc3nc4n(c(=O)c3c2C)CCCC4)CC1,i,/,/,/,
